According to PubChem BioAssay AID686978 (National Center for Advancing Translational Sciences (NCATS), 2013):
About 64,000 (15%) of roughly 420,000 compounds were called active. Roughly 27% stayed inconclusive and do not appear here. A selection follows. Values without a mark were called inactive. The call rests on the fitted dose curve; in most records, active means well fitted inhibition curve with a large enough effect; inconclusive means small, poorly fitted or top-dose-only effect; inactive means flat fitted curve, though single readings scatter.

Assay: qHTS for Inhibitors of human tyrosyl-DNA phosphodiesterase 1 (TDP1): qHTS in cells in absence of CPT; further: nearly all actives have a fitted effect of over 55% in size
Conditions: DT40 Tdp1-/- hTDP1 cells, no CPT, ATP luminescence, 48 h; activity change, negative = growth inhibition: at 46.2 µM (top of the series)
In short: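 Compound effects on proliferation are scored in DT40 Tdp1-/-;hTDP1 cells in the absence of CPT. ATP levels (CellTiter-Glo luminescence) are recorded after a ≥48 hr, 37 °C incubation.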
On the % scale 0 is the no-effect control and ±100 the full control effect; potency means the concentration at half of the fitted maximal effect.

Row | Compound | activity change, negative = growth inhibition | Potency
1 | Cn1cc(S(=O)(=O)NC(c2ccccc2)c2ccccc2)c(=O)n(C)c1=O | -10.4% | 
2 | COc1cc(/C=C2\SC(=S)N(Nc3ncc(C(F)(F)F)cc3Cl)C2=O)cc(OC)c1OC | -14.7% | 
3 | O=C(NCCOc1ccccc1Cl)C(=O)Nc1ccccc1 |  | 18.4 µM (active)
4 | O=C(c1csnn1)N1CCC[C@@]2(CCN(Cc3nccs3)C2)C1 | 4.1% | 
5 | CCOc1ccc(N/C=C/C(=O)c2cc(OC)c(OC)c(OC)c2)cc1 |  | 6.51 µM (active)
6 | CCCCC(=O)OC1=CN(Cc2ccccc2)S(=O)(=O)c2ccccc21 | -25.3% | 
7 | COC(=O)C(C)N=Cc1ccccc1 (centres undefined) | -2.77% | 
8 | Cc1cc(NS(=O)(=O)c2ccc3oc(=O)c4ncn(C)c4c3c2)ccc1Br | -13% | 
9 | CCN(CCO)C(=S)Nc1cc(C(=O)OC)ccc1C(=O)OC | -16.3% | 
10 | O=C(O)C1CCCN1c1nc(Cl)ccc1[N+](=O)[O-] (centres undefined) | -3.67% | 
11 | CCCCN(C=O)c1c(CC)nc2c(OCc3ccccc3C(=O)OC)cccn12 |  | 20.6 µM (active)
12 | COc1cccc(/C=C/C(=O)OCC(=O)N2CCN(c3ccccc3)CC2)c1 | -8.54% | 
13 | Cc1ccc(-c2nn(-c3ccccc3)cc2CN(Cc2ccccc2)C(=O)CCC(=O)O)o1 | -5.97% | 
14 | NC(=O)NC(=O)C(OC(=O)CCNS(=O)(=O)c1ccccc1)c1ccccc1 (centres undefined) | 2.11% | 
15 | COCC(C)N=CC1=C(O)CC(C)(C)CC1=O (centres undefined) | -10.1% | 
16 | CCC1(C)N(O)C(C)(C)C(c2ccc(OC)cc2)=[N+]1[O-] (centres undefined) | -0.459% | 
17 | COc1ccc(CCn2c(NCCCN3CCOCC3)nc3c2c(=O)[nH]c(=O)n3C)cc1 | -9.49% | 
18 | COc1ccccc1CNCc1cccs1 | -9.52% | 
19 | Cc1cc(=O)n(C)c(=O)n1CCCNc1ccccc1 | -23.9% | 
20 | Nc1ccccc1/C=N\N=C/c1ccccc1N | -7.67% | 
21 | CC(C)c1nccn1S(=O)(=O)c1cc([N+](=O)[O-])ccc1Cl | -15% | 
22 | O=C(O)CSCc1nc2ccccc2s1 | -6.51% | 

Row | Compound | activity change, negative = growth inhibition | Potency
23 | CCN(C(=O)CSc1cccc[n+]1[O-])c1ccccc1 |  | 1.84 µM (active)
24 | COc1cc(C(=O)N(Cc2ccc(N(C)C)cc2)C2CCS(=O)(=O)C2)cc(OC)c1OC (centres undefined) | -20.2% | 
25 | COc1ccc(NC(=O)CN(C)C(=O)c2cc(C)oc2C)cc1 | -5.51% | 
26 | COc1ccc2[nH]c(=O)c(CN(Cc3cccnc3)S(=O)(=O)c3ccccc3F)cc2c1 |  | 18.4 µM (active)
27 | O=C(C[n+]1ccccc1)N/N=C/c1ccc(O)cc1 | -28.4% | 
28 | O=S(=O)(Nc1ccccn1)c1cccc(S(=O)(=O)c2ccc(Cl)cc2)c1 | -14% | 
29 | CC(C)NC(=S)NN=C1CCCCCCCCCCC1 |  | 13 µM (active)
30 | COc1ccc(C2OC(CCc3ccccc3)Cc3[nH]c(=S)[nH]c(=O)c32)cc1 (centres undefined) |  | 18.4 µM (active)
31 | CN(C)C(CNC(=O)Cc1ccc([N+](=O)[O-])cc1)c1ccccc1 (centres undefined) | 0.739% | 
32 | COc1ccc(N(CC(=O)NC2CCCC2)C(=O)CS(=O)CC(=O)Nc2ccc3c(c2)OCO3)cc1 (centres undefined) | 17.1% | 
33 | O=C(NNC(=O)c1ccc(Cl)nc1)c1ccc(Br)cc1 | -8.99% | 
34 | CCCN(CC(=O)Nc1ccccc1C)C(=O)c1ccc(OCC(=O)N2CCOCC2)c(OCC)c1 | -3.18% | 
35 | Cc1c(Cl)cccc1NC(=O)CCS(=O)(=O)c1ccc2c(c1)oc(=O)n2C | -28.5% | 
36 | CCOC(=O)[C@H](CCc1ccccc1)N[C@@H](C)C(=O)N1CC2(C[C@H]1C(=O)O)SCCS2 | -5.18% | 
37 | COC(C[C@@H](O)[C@H](C)[C@H](O)COCc1ccccc1)OC | -1.03% | 
38 | CC(Sc1nnc(COc2ccccc2)n1-c1ccccc1)C(=O)O (centres undefined) | -4.89% | 
39 | O=C(CC(c1ccccc1)c1cc(Cl)ccc1O)NCCN1CCOCC1 (centres undefined) | -25.3% | 
40 | O=C(CN1C(=O)NC2(CCCC2)C1=O)Nc1cc(C(F)(F)F)ccc1N1CCOCC1 | -13.1% | 
41 | CC(=O)Nc1ccc(NC(=O)COc2ccc(-c3ccccc3)cc2)cc1 | -0.864% | 
42 | O=C(Nc1ccc2nc(SCCOc3ccccc3)sc2c1)c1ccco1 |  | 23.1 µM (active)
43 | CCN1CCCC1Cn1cnc2c([nH]c3cc(OC)ccc32)c1=O (centres undefined) | -0.0102% | 
44 | CC(=O)Nc1cncc(-c2ccccc2CO)n1 | 0.247% | 

Row | Compound | activity change, negative = growth inhibition | Potency
45 | CC1(C)CC2CC(C)(CN2c2ncnc3ccc(Br)cc23)C1 (centres undefined) |  | 3.26 µM (active)
46 | CSCCC(Nc1nc2ccccc2s1)C(=O)O (centres undefined) | -13.3% | 
47 | COc1cccc(C(=O)Nc2cccnc2)c1OC | 3.25% | 
48 | Cc1noc(C)c1/C=N/Nc1ccc2ccccc2n1 | 7.72% | 
49 | COc1ccc(C)cc1N(C)C(=O)c1coc(=O)c2ccccc12 | -19.8% | 
50 | N#CC1(NC(=O)COc2ccc3oc4ccccc4c3c2)CCCCC1 | -3.82% | 
51 | Cc1ccc(-n2c(C)cc(C(=O)CN3C(=O)C(=O)N(C4CCCC4)C3=O)c2C)cc1 |  | 25.9 µM (active)
52 | Cc1cc(S(=O)(=O)Nc2ccc(C(=O)NCC(c3ccco3)N3CCCC3)cc2)ccc1F (centres undefined) | -1.96% | 
53 | COCCn1c(-c2ccc(OC)c(OC)c2)nc2ccccc21 | -26.5% | 
54 | O=C(O)CSc1nccn1-c1cccc(Cl)c1 | -24.7% | 
55 | NC(=O)C1(Nc2ccccc2Cl)CCCC1 | 3.37% | 
56 | COc1ncnc2sc3c(c12)CCCC3 | -6.77% | 
57 | CC(C)Cc1cc(C(=O)NCCc2ccccc2)no1 | -11.1% | 
58 | COCCCNC(=O)CSc1nc2ccc(N3CCOCC3)cc2c(=O)n1CCc1ccccc1 | -18.2% | 
59 | CN(C(=O)COC(=O)CCCc1c[nH]c2ccccc12)c1c(N)n(Cc2ccccc2)c(=O)[nH]c1=O | 16.9% | 
60 | CN1CCN(C(=O)CCc2nc(-c3ccc(Cl)cc3)no2)CC1 | -11.7% | 
61 | O=C1NC(c2ccccc2)CCC1(Cl)Cl (centres undefined) | -3.73% | 
62 | O=S(=O)(c1ccc(F)cc1)N1CC=C(c2ccccc2)CC1 | -29.1% | 
63 | Cn1cnc(S(=O)(=O)N2C[C@@H](O)COC[C@@H]3O[C@H](CC(=O)NC4CCC4)CC[C@H]32)c1 | -4.51% | 
64 | CCc1ccccc1N1CC(c2nc3ccccc3n2CCCCOc2ccccc2)CC1=O (centres undefined) | -19.2% | 
65 | O=C1CN(C(=O)COC(=O)/C=C/c2ccc(F)cc2)c2ccccc2N1 | -5.94% | 
66 | CCc1cccc(CC)c1NC(=S)NCc1ccc2[nH]c(C)cc2c1 |  | 18.4 µM (active)

Row | Compound | activity change, negative = growth inhibition | Potency
67 | Oc1ccc(-c2[nH]ncc2-c2nc3ccccc3s2)c(O)c1 | 10.6% | 
68 | Cc1c(C(=O)N2CCCC2)oc2c1-c1nn(CC(=O)NCc3ccc(OC(C)C)cc3)cc1CC2 |  | 20.6 µM (active)
69 | CC(C)c1ccc(NC(=O)Cn2nnc(C(=O)NCCc3ccccc3)c2N)cc1 | 5.52% | 
70 | CC(=O)Nc1ccc(S(=O)(=O)N2CCC(N(C)CCC(C)C)CC2)cc1 | -14.4% | 
71 | Cc1coc2c1c(C)cc1oc(=O)c(CC(=O)NCC(=O)N[C@H](C(=O)O)C(C)C)c(C)c12 | 23.9% | 
72 | CCNC(=O)C1(C)CCCN(C(=O)c2ccc3ccccc3n2)C1 (centres undefined) | -3.43% | 
73 | CCn1cc(C(=O)NCC(=O)NC(C)(C)CO)c(=O)c2cc3c(cc21)OCO3 |  | inactive
74 | COc1cccc(CNc2nc(NCc3cccs3)nc3ccsc23)c1 |  | 10.3 µM (active)
75 | CCOC(=O)C1CCN(C(=O)Cn2nc(C)c3c(C)n(-c4ccccc4)nc3c2=O)CC1 | 6.57% | 
76 | COc1ccc(OCC(O)CNCCNc2nccc(C(F)(F)F)n2)cc1 (centres undefined) | -11.4% | 
77 | O=C(COC(=O)c1ccccc1OCCOc1ccccc1)Nc1cccc(Br)c1 | -20.2% | 
78 | CCc1nc2cc(C(=O)NCC3CCS(=O)(=O)C3)cc(NC(=O)c3ccccc3OC)c2n1C (centres undefined) | -6.3% | 
79 | Cc1cc(C)n2nc(C(=O)Nc3cccc(S(=O)(=O)N4CCOCC4)c3)nc2n1 | -4.7% | 
80 | COc1ccc(CCNC(=O)CSc2nnc3ccc(-c4ccncc4)nn23)cc1 | 3.54% | 
81 | Cc1[nH]c2ccccc2c1C(=O)CN1CC(C)CC(C)C1 (centres undefined) |  | 8.2 µM (active)
82 | CC(CCc1ccc(O)cc1)NCc1ccc(Cl)cc1Cl (centres undefined) |  | 18.4 µM (active)
83 | CCCc1nc2ccccc2c(=O)n1/N=C/c1ccc(O)c(O)c1 |  | 16.4 µM (active)
84 | COc1ccc(Br)cc1C(=O)Nc1cccc(C)c1C | -22.7% | 
85 | S=C(Cc1ccc(Cl)cc1)N1CCOCC1 | -3.23% | 
86 | Nc1ccc(SCCN2C(=O)c3ccccc3C2=O)cc1 | -11% | 
87 | CCOC(=O)C(C)n1nc(-c2ccccc2)c2ccccc2c1=O (centres undefined) |  | 14.6 µM (active)
88 | Cc1ccc(C(=O)COc2cccc(NC(=O)c3ccco3)c2)cc1 |  | 20.6 µM (active)

Row | Compound | activity change, negative = growth inhibition | Potency
89 | NS(=O)(=O)c1ccc(CNC(=O)c2cccc(S(=O)(=O)N3CCc4ccccc43)c2)cc1 |  | 9.2 µM (active)
90 | CSc1ccccc1OCc1cc(C(=O)N(C)CCc2c(C)n[nH]c2C)no1 | -25.5% | 
91 | CN(Cc1ccccc1)C(=O)c1ccc(NC2=NC3CS(=O)(=O)CC3S2)cc1 (centres undefined) | -0.188% | 
92 | COCC1CCN(C(=O)C2CCC(=O)N(CC3CCCCC3)C2)CC1 (centres undefined) | 10.1% | 
93 | CC(C)(C)C(=O)Nc1ccc(C(=O)N/N=C/c2ccccc2OC(=O)c2ccc(Cl)cc2Cl)cc1 |  | 11.6 µM (active)
94 | COC(=O)[C@H](C)NC(=O)Nc1ccc(OC(F)(F)F)cc1 |  | inactive
95 | COc1ccc(CCNC(=O)Nc2ccc3c(c2)c(=O)n(C)n3C)cc1OC | -3.91% | 
96 | COc1ccc(C2C(C#N)=C(N)N(c3ncn[nH]3)C3=C2C(=O)CCC3)cc1 (centres undefined) | -0.937% | 
97 | O=[n+]1c2c(n([O-])c3cc(Br)ccc31)CCC2 | -2.65% | 
98 | Cc1ccc(NC(=O)COC(=O)CNC(=O)c2ccc(Cl)cc2Cl)cc1S(=O)(=O)N1CCOCC1 | 1.87% | 
99 | CCC(C)N1CC(=O)N2Cc3[nH]c4ccccc4c3C[C@H]2C1=O (some centres undefined) | -16.6% | 
100 | C=CCNC(=O)c1ccccc1NC(=O)c1ccc(Cl)c(S(=O)(=O)Nc2cccc(C)c2C)c1 |  | 16.4 µM (active)
101 | COc1cc(/C=C2/C(=O)NN(c3ccc(F)cc3)C2=O)cc([N+](=O)[O-])c1O | -2.19% | 
102 | CC(=O)NCCNC(=O)c1cc(-c2cccc3ccccc23)nc2ccccc12 | 9.72% | 
103 | O=C(CCl)Nc1cccc(CP(=O)(c2ccccc2)c2ccccc2)c1 |  | 2.59 µM (active)
104 | O=C(NCC1CCCO1)c1cc2c(s1)CCCC2 (centres undefined) | 6.28% | 
105 | CCOc1cc(NC(=O)Nc2ccccc2)c(OCC)cc1NC(=O)CC | -29.2% | 
106 | Fc1cccc(Cc2c(-c3cccc(Cl)c3)nc3ccc(Br)cn23)c1 |  | 14.6 µM (active)
107 | O=C1CCC(=O)N(c2ccccc2)N1 | -6.87% | 
108 | CCOC(=O)C1CCCN(C(=O)Cn2ncc3c(=O)oc4ccc(C)cc4c32)C1 (centres undefined) | 1.04% | 
109 | O=C(O)CCC(=O)N(Cc1ccco1)c1nc(-c2ccccc2)cs1 | 1.02% | 
